Experimental data published in PubChem BioAssay AID1159580 (chemical genetic matrix, 2015).
In all, about 5,500 compounds went through this assay and about 2,000 (36%) were called active. Inconclusive results (about 18%) are left out. No stated cut-off is given here; in the data, active means normalized growth mostly below about 0.91 (no sharp cut-off); inconclusive means no clear call, values can overlap the other calls; inactive means mostly above about 0.92. The list shows a part of the results.

Test: chemical genetic growth profiling, strain panel (AID 1159580);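 further: tested at 20 µM; growth read once vehicle control cultures reached saturation at 30 °C; 1 = growth at the plate median or of vehicle wells; lower values mean less growth of the strain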
Conditions: growth OD
[1] = S. cerevisiae deletion strains, locus YAL013W, strain DEP1, active compounds read low
[2] = S. cerevisiae deletion strains, locus YBR229C, strain ROT2, active compounds read low
[3] = S. cerevisiae deletion strains, locus YDL101C, strain DUN1, active compounds read low
[4] = S. cerevisiae deletion strains, locus YDL134C, strain PPH21, active compounds read low
[5] = S. cerevisiae deletion strains, locus YDR150W, strain NUM1, active compounds read low
[6] = S. cerevisiae deletion strains, locus YEL061C, strain CIN8, active compounds read low
[7] = S. cerevisiae deletion strains, locus YGR078C, strain PAC10, active compounds read low
[8] = S. cerevisiae deletion strains, locus YHR030C, strain SLT2, active compounds read low
[9] = S. cerevisiae deletion strains, locus YHR087W, strain rtc3, active compounds read low
[10] = S. cerevisiae deletion strains, locus YJR043C, strain POL32, active compounds read low
[11] = S. cerevisiae deletion strains, locus YJR075W, strain HOC1, active compounds read low
[12] = S. cerevisiae deletion strains, locus YLR039C, strain RIC1, active compounds read low
[13] = S. cerevisiae deletion strains, locus YLR058C, strain SHM2 (second series), active compounds read low
[14] = S. cerevisiae deletion strains, locus YLR085C, strain ARP6, active compounds read low
[15] = S. cerevisiae deletion strains, locus YLR262C, strain YPT6, active compounds read low
[16] = S. cerevisiae deletion strains, locus YML094W, strain GIM5, active compounds read low
[17] = S. cerevisiae deletion strains, locus YMR219W, strain ESC1, active compounds read low
[18] = S. cerevisiae deletion strains, locus YMR263W, strain SAP30, active compounds read low
[19] = S. cerevisiae deletion strains, locus YNL153C, strain GIM3, active compounds read low
[20] = S. cerevisiae deletion strains, locus YNL298W, strain CLA4 (second series), active compounds read low
[21] = S. cerevisiae deletion strains, locus YNL322C, strain KRE1, active compounds read low
[22] = S. cerevisiae deletion strains, locus YNR030W, strain Alg12, active compounds read low
[23] = S. cerevisiae deletion strains, locus YPL055C, strain LGE1, active compounds read low
[24] = S. cerevisiae deletion strains, locus YPL241C, strain CIN2, active compounds read low
[25] = S. cerevisiae deletion strains, locus YPR135W, strain CTF4, active compounds read low
[26] = S. cerevisiae deletion strains, locus YAR019C, strain CDC15, active compounds read low
[27] = S. cerevisiae deletion strains, locus YBL105C, strain PKC1, active compounds read low
[28] = S. cerevisiae deletion strains, locus YBR135W, strain CKS1, active compounds read low
[29] = S. cerevisiae deletion strains, locus YBR136W, strain MEC1, active compounds read low
[30] = S. cerevisiae deletion strains, locus YBR160W, strain CDC28, active compounds read low
[31] = S. cerevisiae deletion strains, locus YDL017W, strain CDC7, active compounds read low
[32] = S. cerevisiae deletion strains, locus YDL028C, strain MPS1, active compounds read low
[33] = S. cerevisiae deletion strains, locus YDL108W, strain KIN28, active compounds read low
[34] = S. cerevisiae deletion strains, locus YDL132W, strain cdc53, active compounds read low
[35] = S. cerevisiae deletion strains, locus YDL214C, strain PRR2, active compounds read low
[36] = S. cerevisiae deletion strains, locus YDR052C, strain DBF4, active compounds read low
[37] = S. cerevisiae deletion strains, locus YDR054C, strain cdc34, active compounds read low
[38] = S. cerevisiae deletion strains, locus YDR226W, strain ADK1, active compounds read low
[39] = S. cerevisiae deletion strains, locus YDR477W, strain SNF1, active compounds read low
[40] = S. cerevisiae deletion strains, locus YER123W, strain YCK3, active compounds read low
[41] = S. cerevisiae deletion strains, locus YER133W, strain GLC7, active compounds read low
[42] = S. cerevisiae deletion strains, locus YFL009W, strain cdc4, active compounds read low
[43] = S. cerevisiae deletion strains, locus YFL029C, strain CAK1, active compounds read low
[44] = S. cerevisiae deletion strains, locus YFR003C, strain YPI1, active compounds read low
[45] = S. cerevisiae deletion strains, locus YFR019W, strain FAB1, active compounds read low
[46] = S. cerevisiae deletion strains, locus YFR028C, strain CDC14, active compounds read low
[47] = S. cerevisiae deletion strains, locus YGR040W, strain KSS1, active compounds read low
[48] = S. cerevisiae deletion strains, locus YGR052W, strain FMP48, active compounds read low
[49] = S. cerevisiae deletion strains, locus YGR092W, strain DBF2, active compounds read low
[50] = S. cerevisiae deletion strains, locus YHR079C, strain IRE1, active compounds read low
[51] = S. cerevisiae deletion strains, locus YHR082C, strain KSP1, active compounds read low
[52] = S. cerevisiae deletion strains, locus YHR205W, strain SCH9, active compounds read low
[53] = S. cerevisiae deletion strains, locus YIL147C, strain SLN1, active compounds read low
[54] = S. cerevisiae deletion strains, locus YJL095W, strain BCK1, active compounds read low
[55] = S. cerevisiae deletion strains, locus YJL128C, strain PBS2, active compounds read low
[56] = S. cerevisiae deletion strains, locus YJL157C, strain FAR1, active compounds read low
[57] = S. cerevisiae deletion strains, locus YJR016C, strain ILV3, active compounds read low
[58] = S. cerevisiae deletion strains, locus YJR066W, strain TOR1 (second series), active compounds read low
[59] = S. cerevisiae deletion strains, locus YJR066W, strain TOR1, active compounds read low
[60] = S. cerevisiae deletion strains, locus YKL048C, strain ELM1, active compounds read low
[61] = S. cerevisiae deletion strains, locus YKL067W, strain YNK1, active compounds read low
[62] = S. cerevisiae deletion strains, locus YKL101W, strain HSL1, active compounds read low
[63] = S. cerevisiae deletion strains, locus YKL193C, strain SDS22, active compounds read low
[64] = S. cerevisiae deletion strains, locus YKL203C, strain TOR2, active compounds read low
[65] = S. cerevisiae deletion strains, locus YLR113W, strain HOG1, active compounds read low
[66] = S. cerevisiae deletion strains, locus YLR133W, strain CKI1, active compounds read low
[67] = S. cerevisiae deletion strains, locus YLR403W, strain SFP1, active compounds read low
[68] = S. cerevisiae deletion strains, locus YML070W, strain DAK1, active compounds read low
[69] = S. cerevisiae deletion strains, locus YMR001C, strain CDC5, active compounds read low
[70] = S. cerevisiae deletion strains, locus YMR205C, strain PFK2 (second series), active compounds read low
[71] = S. cerevisiae deletion strains, locus YMR277W, strain FCP1, active compounds read low
[72] = S. cerevisiae deletion strains, locus YNL006W, strain LST8, active compounds read low
[73] = S. cerevisiae deletion strains, locus YNL020C, strain ARK1, active compounds read low
[74] = S. cerevisiae deletion strains, locus YNL161W, strain CBK1, active compounds read low
[75] = S. cerevisiae deletion strains, locus YNL183C, strain NPR1, active compounds read low
[76] = S. cerevisiae deletion strains, locus YNL207W, strain RIO2, active compounds read low
[77] = S. cerevisiae deletion strains, locus YNL222W, strain SSU72, active compounds read low
[78] = S. cerevisiae deletion strains, locus YNL307C, strain MCK1 (second series), active compounds read low
[79] = S. cerevisiae deletion strains, locus YOL078W, strain AVO1, active compounds read low
[80] = S. cerevisiae deletion strains, locus YOL136C, strain PFK27, active compounds read low
[81] = S. cerevisiae deletion strains, locus YOR061W, strain CKA2, active compounds read low
[82] = S. cerevisiae deletion strains, locus YOR119C, strain RIO1, active compounds read low
[83] = S. cerevisiae deletion strains, locus YOR231W, strain MKK1, active compounds read low
[84] = S. cerevisiae deletion strains, locus YOR329C, strain SCD5, active compounds read low
[85] = S. cerevisiae deletion strains, locus YPL031C, strain PHO85, active compounds read low
[86] = S. cerevisiae deletion strains, locus YPL153C, strain RAD53, active compounds read low
[87] = S. cerevisiae deletion strains, locus YPL204W, strain HRR25, active compounds read low
[88] = S. cerevisiae deletion strains, locus YPL209C, strain IPL1, active compounds read low
[89] = S. cerevisiae deletion strains, locus YPL256C, strain CLN2, active compounds read low
[90] = S. cerevisiae deletion strains, locus YPR025C, strain CCL1, active compounds read low
[91] = S. cerevisiae deletion strains, locus YPR106W, strain ISR1, active compounds read low
[92] = S. cerevisiae deletion strains, locus YPR111W, strain DBF20, active compounds read low
[93] = S. cerevisiae deletion strains, strain NNK1, active compounds read low
[94] = S. cerevisiae deletion strains, strain TSCII, active compounds read low

Measured: normalized growth

N#Cc1sccc1Br
inactive: [1] 0.995 | [2] 0.982 | S. cerevisiae deletion strains, locus YCL061C, strain MRC1, active compounds read low 1.02 | [3] 0.967 | [4] 0.993 | [5] 1.06 | [6] 1 | [7] 0.999 | [8] 0.961 | [9] 0.986 | [10] 1.01 | [11] 1.03 | [12] 1 | [13] 0.991 | [14] 1.1 | [15] 1 | [16] 0.982 | [17] 0.991 | [18] 1.04 | [19] 1.02 | [20] 1.04 | [21] 0.997 | [22] 1 | [23] 1.02 | [25] 1.04 | S. cerevisiae strains, strain wild type, active compounds read low 0.99
active: [24] 1.32 [resistant]

O=C(Nc1cccnc1)c1cc2c(s1)-c1ccccc1CC2
inactive: [26] 0.925 | [27] 0.93 | [28] 0.919 | [29] 0.926 | [30] 0.93 | [31] 0.937 | [32] 0.921 | [3] 0.932 | [33] 0.924 | [34] 0.903 | [35] 0.745 | [36] 0.919 | [37] 0.9 | [38] 0.911 | [42] 0.915 | [43] 0.912 | [44] 0.928 | [45] 0.91 | [46] 0.918 | [49] 0.524 | [52] 0.755 | [53] 0.919 | [55] 0.946 | [56] 0.73 | [57] 0.92 | [58] 0.694 | [59] 0.532 | [60] 0.823 | [61] 0.736 | [62] 0.811 | [63] 0.918 | [66] 0.808 | [67] 0.663 | [69] 0.918 | [70] 0.767 | [71] 0.918 | [72] 0.93 | [73] 0.802 | [74] 0.924 | [76] 0.903 | [77] 0.917 | [78] 0.757 | [79] 0.918 | [80] 0.725 | [81] 0.806 | [84] 0.924 | [88] 0.932 | [90] 0.922 | [91] 0.926 | [92] 0.915 | [93] 0.912 | [94] 0.915
active: [39] 0.666 | [40] 0.592 | [41] 0.548 | [47] 0.614 | [48] 0.602 | [8] 0.477 | [50] 0.495 | [51] 0.583 | [54] 0.482 | [64] 0.59 | [65] 0.394 | [68] 0.679 | [75] 0.455 | [82] 0.636 | [83] 0.515 | [85] 0.574 | [86] 0.529 | [87] 0.522 | [89] 0.476

O=C(Nc1cccnc1)c1cccc(Cl)c1Cl
inactive: [1] 0.977 | [2] 0.993 | [3] 0.98 | [4] 0.988 | [5] 0.957 | [6] 0.971 | [7] 0.983 | [8] 0.935 | [9] 0.99 | S. cerevisiae deletion strains, locus YJL187C, strain SWE1, active compounds read low 1.01 | [10] 0.993 | [11] 0.991 | S. cerevisiae deletion strains, locus YKL190W, strain CNB1, active compounds read low 0.989 | [12] 1.02 | [13] 1 | [14] 0.955 | [15] 1.01 | [16] 0.946 | [17] 0.992 | [18] 1.01 | S. cerevisiae deletion strains, locus YMR307W, strain GAS1, active compounds read low 1.01 | S. cerevisiae deletion strains, locus YNL128W, strain TEP1, active compounds read low 0.976 | [19] 0.994 | [20] 0.946 | [21] 0.982 | [22] 0.975 | S. cerevisiae deletion strains, locus YOL006C, strain TOP1, active compounds read low 0.943 | [23] 1.02 | [24] 0.985 | [25] 0.856

O=C(c1cc2c(s1)-c1ccccc1CC2)N1CCN(Cc2ccccc2)CC1
inactive: [26] 1 | [27] 1 | [28] 0.996 | [29] 0.999 | [30] 0.998 | [31] 1 | [32] 0.999 | [3] 0.999 | [33] 0.998 | [34] 0.993 | [35] 0.965 | [36] 1 | [37] 0.99 | [38] 1 | [39] 0.982 | [40] 0.929 | [41] 0.985 | [42] 1.01 | [43] 1 | [44] 0.998 | [45] 0.941 | [46] 0.996 | [47] 0.962 | [48] 1.1 | [49] 0.988 | [8] 1 | [50] 0.971 | [51] 1.04 | [52] 0.94 | [53] 1 | [54] 0.974 | [55] 0.974 | [56] 0.976 | [57] 0.988 | [58] 0.958 | [59] 1.07 | [60] 0.984 | [61] 0.955 | [62] 0.984 | [63] 1 | [64] 1.01 | [65] 0.96 | [66] 0.971 | [67] 0.966 | [68] 0.953 | [69] 1 | [70] 0.981 | [71] 1.01 | [72] 1.02 | [73] 0.982 | [74] 1 | [75] 0.984 | [76] 1 | [77] 1.01 | [78] 0.963 | [79] 1.01 | [80] 0.964 | [81] 1 | [82] 1.1 | [83] 0.981 | [84] 1.01 | [85] 0.981 | [86] 0.975 | [87] 0.951 | [88] 1.01 | [89] 0.958 | [90] 1 | [91] 0.996 | [92] 0.977 | [93] 0.998 | [94] 1
